Several values for one entry are separate records, joined by “and”; a condition that tells them apart may be missing. Identical values can stand only once. Inconclusive results are not listed. Activity calls are given as the source filed them. Calls follow the shape of the dose curve; as a rule, active = well fitted curve in the direction sought with a large enough effect; inconclusive = small, poorly fitted or top-dose-only effect, or another doubt; inactive = no such curve, though single readings can be large; an effect the other way counts as inactive or inconclusive.
Assays:
MKL-1 = assay: qHTS assay to identify novel small-molecules to repurpose for Merkel cell carcinoma treatment (AID 1296009); details: MCC and control cell lines, CellTiter-Glo viability, 72 h; series mostly up to 46 µM; also: nearly all actives have a fitted effect of over 60% in size; also: potency is read from the fitted curve at half-maximal effect
Outline: (§1)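 Cell viability measured by CellTiter-Glo following 72 hr compound treatment at 37 degree celsius, with NPC and MIPE libraries tested in 8- and 11-point concentration series.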

MKL-2 = assay: as above; details: MCC and control cell lines, CellTiter-Glo viability, 72 h; series mostly up to 46 µM
Outline: as §1

NIH3T3 = assay: as above; details: MCC and control cell lines, CellTiter-Glo viability, 72 h; at 44.8 µM (top of the series) unless noted
Outline: as §1

UISO = assay: as above; details: MCC and control cell lines, CellTiter-Glo viability, 72 h; series mostly up to 46 µM
Outline: as §1

WaGa = assay: as above; details: MCC and control cell lines, CellTiter-Glo viability, 72 h; series mostly up to 46 µM
Outline: as §1

C33A = assay: Primary qHTS to identify gynecologic anti-cancer compounds using libraries of approved drugs and bioactive compounds (AID 1345084); details: Gynecologic cancer cell panel viability, ATPlite luminescence, 48 h; series mostly up to 57.5 µM; also: nearly all actives have a fitted effect of over 55% in size
Outline: (§2)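 Cell viability after 48 h drug treatment, ATPlite luminescence readout; five doses.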

CAOV3 = assay: as above; details: Gynecologic cancer cell panel viability, ATPlite luminescence, 48 h; series mostly up to 57.5 µM
Outline: as §2

CASKI = assay: as above; details: Gynecologic cancer cell panel viability, ATPlite luminescence, 48 h; series mostly up to 57.5 µM
Outline: as §2

Es-2 = assay: as above; details: Gynecologic cancer cell panel viability, ATPlite luminescence, 48 h; series mostly up to 57.5 µM
Outline: as §2

HeLa = assay: as above; details: Gynecologic cancer cell panel viability, ATPlite luminescence, 48 h; series mostly up to 57.5 µM
Outline: as §2

Hek293T = assay: as above; details: Gynecologic cancer cell panel viability, ATPlite luminescence, 48 h, control line for the selectivity index; series mostly up to 57.5 µM
Outline: as §2

JEG-3 = assay: as above; details: Gynecologic cancer cell panel viability, ATPlite luminescence, 48 h; series mostly up to 57.5 µM
Outline: as §2

OV90 = assay: as above; details: Gynecologic cancer cell panel viability, ATPlite luminescence, 48 h; series mostly up to 57.5 µM
Outline: as §2

PA-1 = assay: as above; details: Gynecologic cancer cell panel viability, ATPlite luminescence, 48 h; series mostly up to 57.5 µM
Outline: as §2

SKOV3 = assay: as above; details: Gynecologic cancer cell panel viability, ATPlite luminescence, 48 h; series mostly up to 57.5 µM
Outline: as §2

Tov-21-G = assay: as above; details: Gynecologic cancer cell panel viability, ATPlite luminescence, 48 h; series mostly up to 57.5 µM
Outline: as §2

Tov112D = assay: as above; details: Gynecologic cancer cell panel viability, ATPlite luminescence, 48 h; series mostly up to 57.5 µM
Outline: as §2

[1] = Drug repurposing screens with cells derived from glioblastoma tumor samples (AID 1345199); details: GBM patient neurospheres viability, ATP luminescence, 48 h; also: nearly all actives have a fitted effect of over 40% in size
Outline: (§3)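 Primary testing used CD133+ neurospheres from four GBM patients, seven concentrations, 48 h exposure and ATP-based viability; confirmation added three slower-growing patient lines.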

astro = assay: as above; details: viability, ATP luminescence, 48 h; series mostly up to 45.9 µM
Outline: as §3

[2] = at 45.9 µM (top of the series), tumour line B
[3] = at 45.9 µM (top of the series), tumour line D
[4] = at 46 µM (top of the series), tumour line A
[5] = at 46.1 µM (top of the series), tumour line C
% is scaled to controls: 0 for no effect and ±100 for the full control effect.

CC(C)OC(=O)CCCC=CC[C@@H]1[C@H](C=C[C@@H](O)COc2cccc(C(F)(F)F)c2)[C@H](O)C[C@@H]1O
inactive: Potency (MKL-1)

CC(=Cc1ccccc1)C=C1SC(=S)N(CC(=O)O)C1=O
inactive: Potency (MKL-1) | Potency (MKL-2) | outcome (NIH3T3) | Potency (UISO) | Potency (WaGa)

CC(=O)N[C@@H](CS)C(=O)O
inactive: Potency (MKL-1) | Potency (MKL-2) | outcome (NIH3T3) | Potency (UISO) | Potency (WaGa) | Potency (C33A) | Potency (CAOV3) | Potency (CASKI) | Potency (Es-2) | Potency (HeLa) | Potency (Hek293T) | Potency (JEG-3) | Potency (OV90) | Potency (PA-1) | Potency (SKOV3) | Potency (Tov-21-G) | Potency (Tov112D) | activity, negative = cell killing [1, 2] -7.88% | activity, negative = cell killing [1, 3] -1.21% | activity, negative = cell killing [1, 4] -28.2% | activity, negative = cell killing [1, 5] -14.2% | Potency (astro)

COc1ccc(-c2cc(=O)c3c(O)cc(O)cc3o2)cc1O
inactive: Potency (MKL-1) | Potency (MKL-2)

COc1ccc(-c2coc3cc(O)cc(O)c3c2=O)cc1
inactive: Potency (MKL-1) | Potency (MKL-2) | outcome (NIH3T3) | Potency (UISO) | Potency (WaGa)

COc1cccc2c1CCCC2CCCN1CCN(C2CCCCC2)CC1 (stereo not drawn)
inactive: Potency (MKL-1)

Nc1ncnc2c1ncn2[C@@H]1O[C@H](CO)C[C@@H]1O
inactive: Potency (MKL-1) | Potency (MKL-2) | Potency (UISO)
active: Potency (WaGa) 14.8 µM

Cc1nnc(C(C)C)n1C1C[C@H]2CC[C@@H](C1)N2CC[C@H](NC(=O)C1CCC(F)(F)CC1)c1ccccc1 (stereo partly drawn)
inactive: Potency (MKL-1) | Potency (MKL-2) | outcome (NIH3T3) | Potency (UISO) | Potency (WaGa) | activity, negative = cell killing [1, 2] -4.81% | activity, negative = cell killing [1, 3] -11.6% | activity, negative = cell killing [1, 5] 5.31% | Potency (astro)

OC[C@H]1O[C@@H](Oc2cc(O)cc(C=Cc3ccc(O)cc3)c2)[C@H](O)[C@@H](O)[C@H]1O
inactive: Potency (MKL-1) | Potency (MKL-2) | Potency (UISO) | Potency (WaGa)

O=C1NC(=O)C(=Cc2ccc3c(c2)OC(F)(F)O3)S1
inactive: Potency (MKL-1) | Potency (MKL-2) | Potency (UISO)

COc1ccccc1N1CCN(CCCNc2cc(=O)n(C)c(=O)n2C)CC1
inactive: Potency (MKL-1) | Potency (MKL-2) | outcome (NIH3T3) | Potency (UISO) | Potency (WaGa) | Potency (C33A) | Potency (CASKI) | Potency (Es-2) | Potency (HeLa) | Potency (Hek293T) | Potency (JEG-3) | Potency (OV90) | Potency (PA-1) | Potency (SKOV3) | Potency (Tov-21-G) | Potency (Tov112D) | activity, negative = cell killing [1, 2] -12.1% and -4.13% | activity, negative = cell killing [1, 3] 1.29% and -19.7% | activity, negative = cell killing [1, 4] -30.8% | activity, negative = cell killing [1, 5] -17.7% and -6.4% | Potency (astro)

O=C1NC(=O)C(=Cc2ccc3nccnc3c2)S1
inactive: Potency (MKL-1) | Potency (MKL-2) | Potency (UISO)

CC1CCC(C(=O)N(c2cc(C#CC(C)(C)C)sc2C(=O)O)C2CCC(O)CC2)CC1 (stereo not drawn)
inactive: Potency (MKL-1) | Potency (MKL-2) | outcome (NIH3T3) | Potency (UISO) | Potency (WaGa) | Potency (C33A) | Potency (Es-2) | Potency (HeLa) | Potency (Hek293T) | Potency (OV90) | Potency (PA-1) | Potency (Tov-21-G) | Potency (Tov112D)

— PubChem BioAssay (NCATS)
